# High-throughput results as filed in PubChem.
# Shown are actives, neighbours in structure and some others; about 2.4% of the full set was active somewhere.
# SENP7 inh: blocks the human protease SENP7. recombinant SENP7, Z-RLRGG-aminoluciferin luminescence, 40 min. actives 1.5% (n = 330,000). Q9BQF6. inhibition, % at 5 µM;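 active = inhibition above about 50% at the single test dose, limit read from the data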;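 note: plate controls were DMSO with enzyme for no effect and no enzyme buffer wells for full effect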
# SENP8 block-1: inhibitors of human SENP8 protease; AID 2540; actives 1.2% (n = 330,000); Q96LD8; inhibition, % at 10 µM; purified SENP8, Z-RLRGG-aminoluciferin cleavage, luminescence; in the data active = inhibition above about 50%
# SENP8 block-2: blocks human SENP8 cleavage of Nedd8 substrate | Q96LD8 | recombinant SENP8, Nedd8 substrate fluorescence | inhibition, % at 20 µM | actives 0.64% (n = 360,000); in the data active = inhibition mostly above about 40%, no sharp cut-off; inactive = mostly below about 27%
# Platelet DG rel: platelet dense granule release activity. AID 1663. inhibition, %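 (compounds screened at 7.5 µM in platelet-rich plasma)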. human platelet-rich plasma, SFLLRN dense granule ATP release, luminescence. actives 0.22% (n = 300,000);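 active = mean replicate score, as percent of positive control, at or above 50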
# SENP6 inh: blocks the human protease SENP6; Q9GZR1; Recombinant SENP6 catalytic domain, aminoluciferin luminescence; inhibition, % at 10 µM; actives 1.8% (n = 330,000);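 active = inhibition above about 50% at the single tested dose, limit read from the data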;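 note: plate controls were DMSO wells with enzyme for no effect and DMSO wells lacking enzyme for full effect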
# Target sequence (Q9GZR1 628-1112 limits assumed): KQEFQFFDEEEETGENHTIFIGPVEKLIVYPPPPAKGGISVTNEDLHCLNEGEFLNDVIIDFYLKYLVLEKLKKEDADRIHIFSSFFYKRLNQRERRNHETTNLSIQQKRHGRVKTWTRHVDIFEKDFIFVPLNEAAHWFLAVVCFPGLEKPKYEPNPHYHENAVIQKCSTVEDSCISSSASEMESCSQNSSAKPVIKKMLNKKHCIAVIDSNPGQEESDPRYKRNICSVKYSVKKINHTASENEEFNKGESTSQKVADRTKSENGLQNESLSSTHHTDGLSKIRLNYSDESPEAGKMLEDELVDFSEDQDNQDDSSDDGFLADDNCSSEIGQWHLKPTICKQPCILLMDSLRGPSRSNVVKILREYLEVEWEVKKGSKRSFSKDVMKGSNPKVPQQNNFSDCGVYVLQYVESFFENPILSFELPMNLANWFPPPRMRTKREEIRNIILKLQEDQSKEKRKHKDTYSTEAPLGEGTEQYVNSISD
# SENP8 conf: SENP8 (human) inhibition, single concentration confirmation; AID 624319; actives 15% (n = 1,400); purified SENP8, Nedd8-AMC/pro-Nedd8 cleavage fluorescence, 30 min; shares compounds with SENP8 block-2; inhibition, % at 25 µM; in the data active = inhibition mostly above about 39%, no sharp cut-off; inactive = mostly below about 34%
# Numbers without * were called inactive; . = no result shown.
SMILES,SENP7 inh,SENP8 block-1,SENP8 block-2,Platelet DG rel,SENP6 inh,SENP8 conf
Cc1cccc(N=C2c3cc([N+](=O)[O-])ccc3-c3c2cc([N+](=O)[O-])cc3[N+](=O)[O-])c1,.,.,94*,.,.,23
COc1ccc(CC(=O)C2C(=O)N(C)c3ccccc32)cc1OC (stereo not given),.,.,10,.,.,.
CC(C)[C@H](NC(=O)N1C[C@H]2C[C@@H](C1)c1cccc(=O)n1C2)C(=O)Nc1ccccc1F,-3,-1,47*,0,-8,13
COc1ccc(N/N=C/c2c(O)n(-c3cccc(C)c3)c(=O)[nH]c2=O)cc1,-1,-3,1,-5,-7,.
COc1ccc(CN2Cc3cnnn3-c3ccccc3C2C)cc1 (stereo not given),.,.,5,.,.,.
COC(=O)C(O)(c1c(C)[nH]n(-c2ccccc2)c1=O)C(F)(F)F (stereo not given),24,6,63*,-2,27,87*
COC1=CC(=O)OC(CCc2ccc3c(c2)OCO3)C1 (stereo not given),.,.,40*,.,.,-2
C[C@@]12N[C@@H](Cc3ccccc31)c1ccccc12,1,7,6,8,-12,.
CCC1CN2CCc3cc(OC)c(OC)cc3C2CC1CC1NCCc2c1[nH]c1ccc(O)cc21 (stereo not given),.,.,-13,.,.,.
COc1ccc(C(=O)O)cc1OC,.,.,45*,.,.,14
COc1cc2c(c(OC)c1OC)-c1ccc(O)c(=O)cc1[C@@H](N)CC2,7,0,53*,.,-8,-12
ClCCN1CCSCC1,.,.,-1,.,.,.
Cc1nn(C)cc1/C=C1/CC2C3CC=C4CC(O)CCC4(C)C3CCC2(C)C1=O (stereo not given),-18,-2,47*,3,-2,10
C=CCc1ccc(OC)cc1,2,-10,50*,.,-3,-5
CC1CN(c2ccc([N+](=O)[O-])cc2Cl)CCN1 (stereo not given),2,-6,32*,-1,10,14
CCCCC1(CC)COP(=O)(OCC(Cl)(Cl)Cl)OC1 (stereo not given),.,.,2,.,.,.
CCN(CC)CCC(=O)O[C@H]1CC[C@]2(C)C3CC[C@@]4(C)C(CC[C@]4(C)O)C3CC[C@H]2C1 (stereo not given in full),10,3,22,.,1,.
